The campaign covered roughly 290,000 compounds. About 3,000 (1%) were called active. This excerpt belongs to a sample that is enriched for actives. Values without a mark were called inactive. No stated cut-off is given here; in the data, active means inhibition mostly above about 36% (no sharp cut-off); inactive means mostly below about 34%.
Experiment: NOD1 signaling inhibitors, primary screen, cell-based, luminescence, uHTS (AID 1578);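 further: HEK-293T reporter cells stimulated with the NOD1 agonist gamma-tri-DAP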
Settings: NOD1-driven NF-kB luciferase reporter cells, at 4 µM, hits give high values

Structure (SMILES) | inhibition
COC(=O)Cc1ccc(NC(=S)NCc2ccccc2OC)cc1 | -14.6%
COc1ccc([N+](=O)[O-])c(S(=O)(=O)c2ccc(Cl)cc2)n1 | 79.2% (active)
COc1cc(/C=C2\CCOC2=O)cc(OC)c1OC | -9.9%
COc1ccc(C2C=C(Nc3ccccc3)C(=O)N2c2ccccc2)cc1OC (stereo not given) | 4.9%
CN1C/C(=C/c2ccsc2)C(=O)/C(=C/c2ccsc2)C1 | -44.5%
COc1ccc(CCN2CC(C(=O)NC3CCCCC3)CC2=O)cc1OC (stereo not given) | -2%
O=C(O)c1cccc(Nc2ccnc(Nc3cccc(C(=O)O)c3)n2)c1 | 38.5% (active)
CCN(CC(=O)Nc1ccccc1Br)C1CCCCC1 | -38.4%
COc1ccc(-c2[nH]c(-c3ccc(C)cc3)nc2SCC(=O)Nc2nccs2)cc1 | -13.3%
Fc1ccc(-c2nnc(NC3=NCCCCC3)o2)cc1 | 46.2%
Nc1ccccc1C#CCCCCO | -18.4%
COc1ccc(-n2cc(CNC3CCC(O)CC3)c(-c3cccc(F)c3)n2)cc1 (stereo not given) | 51.1% (active)
Cc1nc(-c2ccccc2)sc1C1(C)CC(c2c(Cl)cccc2Cl)=NO1 (stereo not given) | 10.1%
CCOC(=O)C1=C(C)NC(=O)NC1c1cc2c(cc1Br)OCO2 (stereo not given) | -20.8%
O=[N+]([O-])c1ccc(S(=O)(=O)c2ccccc2)nc1 | 29%
N#CCSc1nnc(-c2ccc3c(c2)OCO3)o1 | -37.8%
CC1Oc2ccccc2N(CC(=O)NCc2ccc3c(c2)OCO3)C1=O (stereo not given) | -48.9%
CCCCn1c(-c2csc3ccccc23)n[nH]c1=S | 5.2%
CNc1ccccc1C(=O)OCC(C)=O | -41.6%
O=C(Sc1nnc(-c2ccccc2)o1)N1c2ccccc2Sc2ccccc21 | -37.4%
O=C(Cc1ccc(Br)c2ccccc12)N/N=C/c1ccccn1 | 7.4%
CCOC(=O)c1c(CCl)nc2ccccc2c1-c1ccccc1 | 19.7%
Cc1cccc(S(=O)(=O)Nc2ccc(-c3nc4ccc(C)cc4s3)cc2)c1 | -35.8%
CCOc1ccc(NC(=O)c2cccc(NC(=O)c3ccccc3)c2)cc1 | 4.1%

Structure (SMILES) | inhibition
Cc1nn(CC(=O)NCC(C)c2ccccc2)c(=O)c2cccn12 (stereo not given) | -28.8%
O=[N+]([O-])c1ccc(N=NN(CCO)CCO)cc1 | 6.1%
O=C(Nc1nnc(C(F)(F)F)s1)c1ccc(Br)s1 | 84% (active)
CCOC(=O)Cc1c(C)nc2c(-c3cccc(Br)c3)c[nH]n2c1=O | 69.7% (active)
CCOc1ccc(NC(=O)NC(C)CC)cc1 (stereo not given) | 31.5% (active)
CN(Cc1nc2ccccc2[nH]1)Cc1nc(CC2CC2)no1 | -48.9%
Cc1cc(C)nc(N(C#N)S(=O)(=O)c2ccccc2)n1 | 9.1%
COc1ccccc1NC(=O)Cn1cnc2c(nc3n2CCCCC3)c1=O | -24.1%
CC1(C(=O)NNC(=O)c2cccc([N+](=O)[O-])c2)CC1(Br)Br (stereo not given) | -8.9%
Cc1ccc2cccc(OCc3ccccc3)c2n1 | -0.7%
CCCC1S/C(=N/N=C/c2ccc(OC)cc2)N(Cc2ccc(OC)cc2)C1=O (stereo not given) | 12.9%
Cc1ccc(CS(=O)(=O)CCC(=O)NCCN2CCCC2)cc1 | -7.3%
CCOC(=O)Cn1nnnc1CN(Cc1ccc(OC)cc1)Cc1cc2cc(C)cc(C)c2[nH]c1=O | -21.1%
Cc1cc(C)c2c(N)c(C(=O)c3ccccc3Cl)sc2n1 | 0.3%
CC1CCCC(NC(=O)Cc2ccc(Br)cc2)C1C (stereo not given) | -21.4%
O=C1NC(=S)S/C1=C\c1ccc(SCc2ccccc2)o1 | 91.8% (active)
O=C(O)c1ccc(NCc2cccnc2)c([N+](=O)[O-])c1 | -17.4%
Cc1[nH]c(=S)c(C#N)c(-c2ccco2)c1C(=O)N(C)C | -29.8%
COc1ccc(-c2c(C#N)c(N)nc(Sc3ccc(Cl)cc3)c2C#N)cc1 | -0.6%
COc1cccc(NC(=O)C2COc3ccccc3O2)c1 (stereo not given) | 104% (active)
CC(C)Cc1ccc(C(C)C(=O)O)cc1 (stereo not given) | -13.2%
COc1ccc(-n2cc(CNC3CCOCC3)c(-c3cccc(F)c3)n2)cc1 | 21.8%
O=C(O)CSc1c(-c2ccccc2)c2cc(Cl)ccc2[nH]c1=O | -28.5%
COc1ccccc1NC(=O)c1sc2ncn(Cc3ccc(C)cc3)c(=O)c2c1C | -43.8%

Structure (SMILES) | inhibition
O=C(c1cc(F)ccc1F)C1CCCN(C(=O)CCN2CCCCO2)C1 (stereo not given) | -29.2%
CCCCCCN1Cc2ccccc2C1 | 5.4%
CN1CCCN(C(=O)c2ccc(Cl)s2)CC1 | -15%
CCN(C(=O)COc1ccccc1)c1nnc(-c2cccnc2)s1 | -10.9%
CN(C)c1ccc(/C=C/c2nc3ccccc3s2)cc1 | -3.1%
Nc1cccc2c1C(=O)N(C(=O)/C=C/c1cccc(Br)c1)C2=O | 3.9%
CC(=O)Nc1ccc(NC(=O)CSc2nc(N)c(NC(=O)c3ccco3)c(=O)[nH]2)cc1 | -35.9%
Cc1ccc(C(=O)NC(C(=O)Nc2ccccc2)c2ccccc2)cc1 (stereo not given) | -3.5%
O=C(COc1ccc(Cl)cc1Cl)Nc1ccccc1NS(=O)(=O)c1cccs1 | 38.6%
Cc1cccc(N2CCCn3c2nc2c3c(=O)n(CCN3CCOCC3)c(=O)n2C)c1 | 17.7%
CCN(CC)C(=S)SCC(=O)Nc1nc(-c2ccccc2)c(-c2ccccc2)o1 | 72.2% (active)
Cc1ccc2c(c1)c1c(n2CC(O)Cn2ccnc2C)C(=O)CCC1 (stereo not given) | -18.6%
CCN1CCCC1CNC(=O)C(=O)NC1CC1 (stereo not given) | 40.8% (active)
Cc1ccc(-n2c3c(c(=O)[nH]c2=O)C(NS(=O)(=O)c2ccc(Cl)cc2)(C(F)(F)F)C(=O)N3)cc1 (stereo not given) | -31.8%
Cc1ccccc1N1C(=O)CC(c2c[nH]c3ccccc23)C1=O (stereo not given) | -3.6%
CC1(C)CN(c2cccc(Br)c2)C1=O | -15.6%
COc1ccc(-c2ccc(/C=C3\C(=O)N(c4ccccc4)N=C3c3ccccc3)o2)c([N+](=O)[O-])c1 | 10.5%
CCOC(=O)c1nc2sc(C)c(C)c2c(=O)[nH]1 | 4.3%
CCn1c(C)nc2cc(C(=O)n3cc(C(=O)c4cc(F)ccc4O)cn3)ccc21 | 23.8%
O=C1OCCN1c1c(-c2ccccc2)c(-c2cccs2)nc2c(-c3ccccc3)cccc12 | 66% (active)
Cc1[nH]n(-c2ccccc2)c(=O)c1/C=N/N1CCOCC1 | 6.6%
O=C(NNc1ccnc2cc(Cl)ccc12)C1CCCCC1 | 47.5% (active)
CC(C)(C)c1[nH]nc2c1C(c1ccncc1)C(C#N)=C(N)O2 (stereo not given) | -8.8%
COc1ccc(C(CCN(Cc2ccc(OC)c(OC)c2)C(C)=O)C(C)C)cc1 (stereo not given) | -0.7%

Structure (SMILES) | inhibition
O=C(Nc1ccc(N2CCOCC2)cc1)c1cnccn1 | 52.9% (active)
Clc1ccc(-n2ncc3c(N4CCCCCC4)ncnc32)cc1 | 78.4% (active)
O=C(CCl)N(c1ccccc1)C1CCS(=O)(=O)C1 (stereo not given) | 93.2% (active)
Cc1ccc(NS(=O)(=O)c2c(C)[nH]c(C)c2C(=O)N2CCCCC2)cc1F | -24.4%
CCCNC(=O)c1ccc(-c2nc3ccccc3s2)s1 | -50.1%
C/C(=N/NC(=O)c1nnn(-c2nonc2N)c1-c1ccccc1)c1ccncc1 | -26.6%
Cc1nc2c3cc(Cl)ccc3n(CCN3CCCCC3)c2s1 | -5.1%
CN(C)S(=O)(=O)c1cccc(C(=O)Nc2ccccc2)c1 | -30.7%
O=C(/C=C/Nc1ccc(F)cc1F)c1ccco1 | -11.6%
CN1CCN(C(=O)C2CCCN(S(=O)(=O)c3ccc(F)cc3)C2)CC1 (stereo not given) | -7.3%
COc1cccc(-c2nc(CS(=O)CC(=O)NCc3ccccc3)c(C)o2)c1 (stereo not given) | -4.3%
Cc1ccc2ccc3ccc(C)nc3c2n1 | 44.3% (active)
COc1ccc(NC(C)=O)cc1S(=O)(=O)NC(Cc1ccccc1)C(=O)O (stereo not given) | -2.4%
COc1ccc(NC(=O)CNC(=O)c2c(C)nn(C)c2Cl)cc1 | -25.4%
CC(=O)NCc1ccc(-c2csc(N)n2)s1 | 1.1%
c1ccc(CCn2cnc3ccccc32)cc1 | -43.2%
Cc1cc(S(=O)(=O)Nc2ccc3c(c2)n(C)c(=O)n3C)ccc1F | 0.4%
COc1ccc(NS(=O)(=O)c2ccc(-c3coc(C)n3)cc2)cc1 | 5.2%
c1ccc(-c2noc(-c3ccc4ccccc4c3)n2)nc1 | 77.3%
N#C/C(=C\c1ccc(O)c([N+](=O)[O-])c1)C(=O)NCc1ccccc1 | -13.6%
C=CCn1c(COc2ccccc2-c2ccccc2)nnc1SCC(=O)NC(=O)NCc1ccco1 | -0.2%
CCOc1ccc(/C=C/c2c([N+](=O)[O-])c(=O)n(C)c(=O)n2C)cc1 | -27.7%
COc1ccc2nc(NC(=O)C3CCCN(S(=O)(=O)c4cccc5nonc45)C3)sc2c1 (stereo not given) | -1.6%

Reference: PubChem BioAssay AID1578 (Sanford-Burnham Center for Chemical Genomics, 2009)
